# Fam108B counter – mouse Fam108B serine hydrolase inhibitors, primary screen, counter-screen for RBBP9 inhibitor project, biochemical, fluorescence polarization. recombinant Fam108B, FP-Rh probe fluorescence polarization. AID 1947, 2009. 300,000 tested, 0.33% active. inhibition, % at 9.51 µM;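 active means inhibition above the screen mean inhibition plus 3 SD, computed separately per campaign, cut at about 18% in these data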;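 further: inhibitors lower polarization as less probe binds the enzyme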
# PAD4 inh – human PAD4 inhibitors, primary screen, biochemical, fluorescence polarization, 1536-well format | Protein-arginine deiminase type-4 (Homo sapiens), Q9UM07 | recombinant PAD4, RCA probe fluorescence polarization | inhibition, % at 6.36 µM | 330,000 tested, 0.41% active | AID 485272, 2010;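 active means percent inhibition above a cutoff equal to the mean of all tested compounds plus 3 SD, cut at about 15% in these data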;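 further: 0% = PAD4 with RCA probe and DMSO and 100% = probe without PAD4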
# PME-1 inh – PME-1 inhibitors via competitive probe labeling, primary screen, biochemical, fluorescence polarization, FP-Rh probe, HTS | Protein phosphatase methylesterase 1 (Homo sapiens), Q9Y570 | recombinant PME-1 | inhibition, % at 5.9 µM | 320,000 tested, 0.53% active;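 active means inhibition above the campaign mean of all compounds plus 3 SD, cut at about 26% in these data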;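 further: competitive labeling of PME-1 active site by serine hydrolase directed probe; 0% = PME-1 with DMSO and 100% = wells lacking PME-1 enzyme; inhibitors block probe labeling so polarization falls and inhibition rises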
# Target sequence (Q9Y570 whole entry, looked up): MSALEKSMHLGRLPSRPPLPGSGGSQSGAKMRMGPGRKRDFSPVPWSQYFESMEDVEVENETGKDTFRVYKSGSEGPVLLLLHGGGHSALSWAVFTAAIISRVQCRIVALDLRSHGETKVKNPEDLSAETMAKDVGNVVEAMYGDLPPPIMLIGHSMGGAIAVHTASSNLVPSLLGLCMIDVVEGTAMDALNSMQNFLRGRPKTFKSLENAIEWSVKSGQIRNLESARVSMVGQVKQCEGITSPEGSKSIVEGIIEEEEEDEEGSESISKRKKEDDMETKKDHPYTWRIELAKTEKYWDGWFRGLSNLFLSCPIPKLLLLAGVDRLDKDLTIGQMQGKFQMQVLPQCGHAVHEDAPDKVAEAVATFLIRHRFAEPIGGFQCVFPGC
# SIAE primary – human SIAE inhibitors, primary screen, biochemical, fluorescence polarization, FP-Rh probe, 1536-well HTS; inhibition, % at 9.66 µM; SIAE FP-Rh probe binding; 370,000 tested, 0.69% active; AID 1053197, 2014;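 active means inhibition above a cutoff: mean of compounds within the control limits plus 3 SD of those, cut at about 17% in these data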;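 further: 0% = plate median of compound wells and 100% = probe without SIAE protein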
# PRMT1 inh – PRMT1 methyltransferase inhibitors, primary screen, biochemical, fluorescence polarization; recombinant PRMT1, activity-based probe fluorescence polarization; inhibition, % at 2.79 µM; 370,000 tested, 1.3% active; AID 652257, 2013;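 active means inhibition above about 21% made by adding two undisclosed values, limit read from the data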
# TCR CD3 inh – inhibitors of human TCR-CD3 interaction, primary screen, biochemical, fluorescence, TAMRA-labeled TCR probe | T-cell receptor (TCR) | inhibition, % at 9.4 µM | 360,000 tested, 0.37% active | AID 651800, 2012; in the data active means inhibition above about 19%;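 further: recombinant mutant TCR 2C K166C tagged with TAMRA read by polarization; 0% = receptor in buffer alone and 100% = receptor with positive control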
# SIAE inh conf – human SIAE inhibitors, retest, confirmation, biochemical, fluorescence polarization, FP-Rh probe, triplicate. shares compounds with SIAE primary. SIAE FP-Rh activity-based probe. inhibition, % at 9.66 µM. 2,300 tested, 13% active;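 active means mean inhibition of the replicates above the hit cutoff set in the primary screen, cut at about 17% in these data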;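 further: 0% = SIAE with DMSO and probe and 100% = probe without SIAE; inhibitors lower polarization as more probe stays unbound to SIAE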
# An asterisk follows results filed as active; / = no result shown. Most compounds without a hit are left out; they make up all but 2.6% or so of the library.
SMILES,Fam108B counter,PAD4 inh,PME-1 inh,SIAE primary,PRMT1 inh,TCR CD3 inh,SIAE inh conf
C/C(=N/Nc1ccc([N+](=O)[O-])cc1)c1c[nH]c2ccccc12,/,/,/,34*,7,-11,-6
Nc1ccc2c(O)cc(S(=O)(=O)O)cc2c1,/,/,/,-15,/,14,/
Nc1c(-c2ccccc2)nc2ncccn12,/,/,/,2,1,6,/
CC(C)CN1C(=O)[C@]2(CC(=O)N(C)C2c2ccccc2)c2cc(-n3cc(CCCC#N)nn3)ccc21 (some centres undefined),/,/,/,0,2,/,/
CC(C)N(Cc1nc2ccccc2c(=O)[nH]1)C(=O)c1ccc(NC(=O)CSc2nnnn2C)cc1,/,-1,0,18*,-1,-2,-4
CC1CCN(C(=O)CSc2nnc(CNC(=O)c3ccco3)o2)CC1,2,2,0,22*,-1,-2,1
CCCC1CCC2(CC1)CCC2OC(=O)Nc1ccccc1OC (centres undefined),/,/,/,9,-3,/,/
Cc1nc(SCC(=O)N(CC(C)C)C2CCS(=O)(=O)C2)c2ccccc2n1 (centres undefined),/,10,7,17*,2,0,-1
COc1cccc(OCC(O)CN2CCN(c3ccc(Cl)cc3)CC2)c1 (centres undefined),8,-2,-1,19*,-5,1,0
Cc1ccc(-c2[nH]c(-c3ccc(C(=O)O)cc3)nc2-c2ccccc2)cc1,3,2,4,4,-4,7,/
O=c1[nH][nH]c(=O)n1-c1ccccc1,3,0,2,20*,-1,0,-2
O=C(CCC(=O)N(CC(=O)NC1CCCC1)c1ccc(F)cc1)Nc1nccs1,-1,-2,-2,-3,0,2,/
C=CCN1C(=O)[C@@H](CC(=O)N2CCSCC2)[C@]2(C(=O)OC)CCCCC=C12,/,/,/,3,-1,/,/
O=C(CCc1c[nH]c2ccccc12)Nc1ccc(Nc2ccccc2)cc1,/,/,/,17*,4,-8,13
Cc1ccc(NC(=S)NC2CC3CCCC(C2)N3Cc2ccco2)cc1 (centres undefined),1,-1,1,26*,-1,-4,3
O=C(NCCc1ccccc1F)c1cc2ccccn2n1,/,/,/,-6,-6,/,/
C=CCN1[C@H](C#N)[C@@H](c2ccc(C#Cc3ccccc3OC)cc2)[C@H]1CO,/,/,/,13,2,/,/
O=C(CNC(=O)C1CCCCC1)Nc1ccccc1Cl,-1,-3,-4,80*,-1,5,-1
Cc1cc(C)c(S(=O)(=O)Nc2ccc(O)cc2)cc1C,-1,0,4,/,/,/,/
COc1ccc(C(=O)OCC(=O)c2ccc(CNC(C)=O)s2)cc1,/,-1,1,24*,-2,6,-1
COc1cc(OC)c(OC)cc1/C=N/Nc1nc2ccccc2[nH]1,11,3,-19,8,0,1,/
COc1ccc(/C(C)=N/OCC(=O)N=Nc2c(O)[nH]c3ccccc23)cc1,1,-4,1,21*,-1,1,0
COc1ccc(C2Nc3cccc4cccc(c34)N2)cc1,4,-4,14,25*,2,-1,11
O=C(Nc1ccccc1)Nc1c(-c2ccccc2)nc2ncccn12,/,/,/,0,0,/,/
O=C(OC12CCCN(C1)/C(=C/c1cccnc1)C2)c1ccccc1 (centres undefined),/,/,/,7,-1,/,/
CC/C(Cc1ccccc1)=N/NC(=O)c1cccc(Br)c1,2,1,-9,18*,-2,5,0
COC(=O)[C@H](C(C)C)N1Cc2nnn(CC3CCCCC3)c2-c2ccccc2S1(=O)=O,/,/,/,-6,-1,/,/
CC(=O)c1ccc(N2CCN(c3ccccc3O)CC2)c([N+](=O)[O-])c1,1,-8,5,31*,8,-9,-2
COc1cccc(NC(=O)CSc2nnc(-c3ccco3)c(-c3ccco3)n2)c1,8,4,-7,20*,47*,20*,4
